From PubChem BioAssay AID2314 (National Center for Advancing Translational Sciences (NCATS), 2010)
About 37,000 (12%) of roughly 300,000 compounds were called active. Cut-off read from the data, not from the text of the source: active = max response mostly above about 13% (no sharp cut-off); inactive = mostly below about 14%. The sample as a whole holds a higher share of actives than the screen did.

test: Cycloheximide Counterscreen for Small Molecule Inhibitors of Shiga Toxin; conditions: cell reporter, cycloheximide protein synthesis inhibition counterscreen; stronger effect = higher value; note: read at 38.3 µM for the half of the compounds with a filed dose; 0% is about no effect

| SMILES | max response |
| --- | --- |
| COc1ccccc1C(=O)N(C1=NC(C)CS1)c1ccc(Cl)cc1 (stereo not given) | -1.66% (inactive) |
| Fc1ccc(-c2ccc(-c3nn4c(-c5ccco5)nnc4s3)o2)cc1 | 12.8% (active) |
| CC(=O)Nc1ccc(S(=O)(=O)NNC(=O)CCc2ccccc2)cc1 | 17.5% (inactive) |
| O=C(COC(=O)Cc1ccccc1)Nc1ccc(F)cc1 | -1.31% (inactive) |
| CCOc1ccc(NC(=O)Nc2ccc(N(C)C(C)=O)cc2)cc1 | -1.58% (inactive) |
| O=C(CN(C(=O)c1csnn1)c1ccc(Br)cc1)NC1CCCC1 | -2.24% (inactive) |
| Cc1nc2ccc(NC(=S)N3CCC(C)CC3)cc2nc1C | 29.7% (active) |
| O=C(O)CCc1cccnc1 | 2.51% (inactive) |
| CCCCNC(=O)CSc1nnc(-c2ccco2)n1C | 1.17% (inactive) |
| Cc1cnc(NC(=O)CSc2nnc(-c3ccc(Cl)cc3Cl)n2N)s1 | 24.6% (active) |
| CC(=O)c1c(C)[nH]c(C(=O)Nc2cc(S(=O)(=O)N(C)C)ccc2C)c1C | 6.78% (inactive) |
| Nc1ccn(C2CC(O)C(CO)O2)c(=O)n1 (stereo not given) | -1.51% (inactive) |
| CCCN1C2=C(C(=O)CCC2)C(c2ccc(O)c(Br)c2)C2=C1CCCC2=O | -1.08% (inactive) |
| Cc1ccc2cc(CCNC(=O)c3c(-c4ccccc4Cl)noc3C)c(=O)[nH]c2c1 | -3.51% (inactive) |
| CC(=O)c1ccc(NC(=O)CSC(=S)N2CCCC2)cc1 | 20.5% (active) |
| COC(=O)c1ccc(C(=O)OC)c(NC(=S)N2CCN(c3ccc(F)cc3)CC2)c1 | -7.21% (inactive) |
| CCCN1C2CCCC1CC(NC(=O)NC13CC4CC(CC(C4)C1)C3)C2 (stereo not given) | 0.762% (inactive) |
| CCOC(=O)C1(Cc2ccccc2C)CCCN(C(=O)CN2C(=O)CSC2=O)C1 (stereo not given) | 42.6% (active) |
| Cc1cc(N/C=C\C(=O)c2ccc(Cl)c(Cl)c2)no1 | 11.9% (active) |
| CC(C)(C)C1CCC(=NNC(=O)c2cc(-c3ccccc3)n[nH]2)CC1 (stereo not given) | 5.64% (inactive) |
| CC1C(=O)C(C)C(c2ccc(O)cc2)NC1c1ccc(O)cc1 (stereo not given) | -3.88% (inactive) |
| CC(=O)Nc1ccc(/C=N/NC(=O)c2cccs2)cc1 | 58.5% (active) |
| CN1CCN(Cc2nc3cc(NC(=O)COc4ccc([N+](=O)[O-])cc4)ccc3n2C)CC1 | -3.77% (inactive) |
| Cc1ccc(C(=O)NC23CC4CC(CC(C4)C2)C3)c(Cl)c1 | 11.3% (inactive) |

| SMILES | max response |
| --- | --- |
| Cc1cc(NC(=O)c2cnn3cccnc23)n(-c2ccccc2)n1 | 0.387% (inactive) |
| Cc1ccc(-c2nc(SCC(=O)Nc3ccccc3OC(F)F)c3c(C)c(C(=O)O)sc3n2)cc1 | -2.74% (inactive) |
| CCC(=O)/C(=C(/O)c1ccccc1)c1nc2ccccc2[nH]1 | 31% (active) |
| Cc1ccccc1NC(=O)NNC(=O)OC(C)(C)C | -3.59% (inactive) |
| CC(C)(C)c1ccc(/C=C/C(=O)NCCCn2ccnc2)cc1 | -3.02% (inactive) |
| O=C(CCc1nc2ccccc2c(=O)[nH]1)OCC(=O)c1cccc(Cl)c1 | -1.24% (inactive) |
| CCCN1CCC(=O)N(C(CSc2ccc(OC)cc2)Cc2ccccc2)CC1 (stereo not given) | 6.9% (inactive) |
| CCOc1cccc(/C=N/NC(=S)NCCN2CCOCC2)c1O | 9.08% (inactive) |
| CCN1C(=O)c2cccc3c(S(=O)(=O)Nc4ccccc4O)ccc1c23 | 9.32% (inactive) |
| CC(C)Cc1nnc(NC(=O)CCc2ccccc2)s1 | -1.48% (inactive) |
| O=C(NC(=S)Nc1cccc(-c2ccc(CO)o2)c1)c1cccs1 | 12.5% (inactive) |
| CCOC(=O)c1sc(NC(=O)CSc2nc(C)cc(C(F)(F)F)n2)c(C#N)c1C | 1.11% (inactive) |
| CCc1ccc(C(=O)NN=C2CCCCCC2)s1 | 33% (active) |
| O=C(CC1Nc2ccccc2NC1=O)Nc1ccccc1 (stereo not given) | 31% (active) |
| COC(=O)CSc1nccc(-c2cccs2)n1 | 17% (inactive) |
| CCN(CC)C(=O)CSc1nnc(-c2ccc(S(=O)(=O)NCc3ccccc3Cl)cc2)o1 | -0.581% (inactive) |
| CCO[C@@H]1OC(C(=O)NCc2nc3ccccc3[nH]2)=C[C@H](C2CCCCC2)[C@H]1CCCO | -1.94% (inactive) |
| NC(=O)CCC(NS(=O)(=O)c1ccc(Cl)cc1)C(=O)NCc1ccccc1Cl (stereo not given) | -1.61% (inactive) |
| CCCc1nc2scc(-c3ccc(C)cc3)c2c(=O)n1N | 25.8% (inactive) |
| CC1Sc2ccc(S(=O)(=O)CCC(=O)NCc3ccccc3Cl)cc2NC1=O (stereo not given) | -2.98% (inactive) |
| Cc1ccc(S(=O)(=O)N(CC(=O)Nc2cccnc2)c2ccc(Br)cc2)cc1 | 18.2% (inactive) |
| Cc1cc(S(=O)(=O)NC2CCCCC2)ccc1OCC(=O)NCc1cccnc1 | -2.89% (inactive) |
| Cc1ccc(C)c(NC(=S)NNC(=O)c2csc(C)c2)c1 | 10.1% (inactive) |
| Cc1ccc(NC(=O)Nc2nnc(-c3ccncc3)s2)cc1 | -1.9% (inactive) |

| SMILES | max response |
| --- | --- |
| N#CC1=C(N)Oc2c(c(=O)oc3ccccc23)C1c1ccccc1OC(=O)c1cccs1 (stereo not given) | 1.47% (inactive) |
| COc1ccccc1-c1cc(C(=O)N2CCCCC2)no1 | 59.2% (active) |
| S=c1[nH]c(-c2cccs2)cn1-c1ccccc1 | 34.1% (active) |
| O=c1cc(-c2ccc(O)cc2)oc2c(-c3cc(-c4cc(=O)c5c(O)cc(O)cc5o4)ccc3O)c(O)ccc12 | -11.1% (inactive) |
| Cc1ccc(NS(=O)(=O)c2ccc(-c3ccc(=O)[nH]n3)o2)c(C)c1 | -1.58% (inactive) |
| Cc1ccc(CN2CCC(n3nccc3NC(=O)CCCc3ccccc3)CC2)o1 | 2.06% (inactive) |
| COc1cccc(CNS(=O)(=O)c2ccc3c(c2)CC(C)N3C(=O)C2CCC2)c1 (stereo not given) | 8.91% (inactive) |
| COc1ccc(Nc2oc(-c3ccccc3Cl)nc2C#N)cc1 | 9% (inactive) |
| CCCOc1cccc(C(=O)NCCCNC(=O)c2cccnc2)c1 | -1.77% (inactive) |
| Cc1nn(CC(=O)Nc2ccc3c(c2)nc(CN2CCCCC2)n3C)c(=O)c2ccccc12 | 9.68% (inactive) |
| Cn1cnc2c1c(=O)n(Cc1ccccc1C#N)c(=O)n2C | 7.66% (inactive) |
| Cc1cc(-n2nc(C)cc2C)n2ncc(-c3ccccc3)c2n1 | 42.3% (active) |
| CCOc1ccc(NC(=O)c2cccc3c2C(=O)N(CC2CCCO2)C3)cc1 (stereo not given) | 8.04% (inactive) |
| Cc1ccc(SCC(=O)NNC(=O)c2ccc(S(C)(=O)=O)cc2)cc1 | 5.01% (inactive) |
| CCCCNC(=O)CSc1nc2ccc(NC(=O)CSc3nnc(N)s3)cc2s1 | 2.41% (inactive) |
| O=C(CCN1C(=O)c2ccccc2C1=O)NCCN1CCOCC1 | -0.442% (inactive) |
| Cn1c(CN2CCOCC2)nc2cc(NC(=O)c3ccc(Cl)cc3)ccc21 | 32.5% (active) |
| COc1ccc(NC(=O)C/C(C)=N/NC(=O)c2cnccn2)cc1Cl | 53.7% (active) |
| COCCn1c(=O)[nH]c(=O)c2cc(C(=O)c3cc(OC)ccc3O)cnc21 | -3.24% (inactive) |
| CCOC(=O)Nc1ccc(S(=O)(=O)N(C)C(C)C)cc1 | 2.33% (inactive) |
| O=S(=O)(Nc1ccc2cn[nH]c2c1)c1ccccc1 | 5.04% (inactive) |
| O=C(NC1CCN(S(=O)(=O)c2ccc(F)cc2)CC1)c1ccccc1 | -0.862% (inactive) |
| COc1ccccc1N1CC(O)=C(c2nc3ccccc3s2)C1=N | 18.7% (active) |
| COc1ccc(S(=O)(=O)Nc2ccc3oc(C)c(C(C)=O)c3c2)cc1 | -0.324% (inactive) |

| SMILES | max response |
| --- | --- |
| Cc1ccc2nc(-c3ccc(NC(=O)CN(C)S(=O)(=O)c4ccccc4)cc3)sc2c1 | 41.9% (active) |
| Cc1ccc(OCCCn2c(=O)oc3ccccc32)cc1 | 33.3% (active) |
| O=C(C(NS(=O)(=O)c1cccc2nsnc12)c1ccccc1)N1CCN(c2ccccc2)CC1 (stereo not given) | 4.26% (inactive) |
| O=C(/C=C/Nc1ccc(S(=O)(=O)Nc2cnc3ccccc3n2)cc1)c1cccnc1 | 19.6% (active) |
| CCN1CCN(c2sc(S(C)(=O)=O)nc2S(=O)(=O)c2ccc(Cl)cc2)CC1 | 13.5% (inactive) |
| CC1=C(C(N)=O)C(c2ccc(Br)cc2)n2ncnc2N1 (stereo not given) | -0.44% (inactive) |
| COc1ccc(O)c(C(=O)c2cnc3onc(C(C)C)c3c2)c1 | 26.6% (active) |
| Cc1ccc(OCCCCc2c(C)n[nH]c2C)cc1 | 7.68% (inactive) |
| Cc1ccccc1NC(=S)NNC(=O)c1cccc(Br)c1 | 17.3% (active) |
| CN1CCN(C(=O)COc2ccc(C(C)(C)C)cc2Br)CC1 | -0.455% (inactive) |
| CC(=O)Nc1ccn(Cc2c(F)cccc2Cl)n1 | 18.4% (active) |
| c1ccc2c(NC3C4CC5CC(C4)CC3C5)nc(N3CCOCC3)nc2c1 (stereo not given) | -3.82% (inactive) |
| CC(=O)c1ccc(S(=O)(=O)N2CCN(C(=O)/C=C/c3ccc4ccccc4n3)CC2)cc1 | -1.24% (inactive) |
| CC(C)NC(=O)c1ccc(Cl)cc1Cl | 8.78% (inactive) |
| O=C(O)CCCn1cc(NC(=O)COc2cccc(Cl)c2)cn1 | -1.65% (inactive) |
| O=C(COc1cc2oc(=O)c3c(c2cc1Cl)CCC3)NCCCN1CCOCC1 | 6.01% (inactive) |
| CCOC(=O)c1cc(Sc2ccccc2N)cc(C(=O)OCC)n1 | -2.14% (inactive) |
| COC(c1ccccc1)(c1ccccc1)C(Oc1nc(C)cc(C)n1)C(=O)O (stereo not given) | -1.54% (inactive) |
| COc1ccc(N2CCC(CNC(=S)Nc3c(C)cccc3C)C2)cc1 (stereo not given) | -1.13% (inactive) |
| O=C(O)c1ccc(S(=O)(=O)N2CCC(Cc3ccccc3)CC2)cc1 | -8.01% (inactive) |
| CC(=O)c1cccc(NC(=O)COc2ccc(S(=O)(=O)N3CCOCC3)cc2)c1 | 0.879% (inactive) |
| CC(=O)c1ccc(OC(=O)N2CCOCC2)cc1 | 11.8% (inactive) |
| Cc1n[nH]c(=O)c2c1nnn2Cc1ccc(F)cc1 | -2.69% (inactive) |
